The results in this text go back to PubChem BioAssay AID1626 (SRMLSC, 2009).

Where “and” joins values, the source holds several entries; their conditions need not be identical. Equal entries are not always repeated. About 2,000 (0.91%) of roughly 220,000 compounds were called active. Inconclusive results (about 2%) are left out. These entries were drawn from the full list. Entries with a potency or affinity are not part of this list. Values without a mark were called inactive. Rule as the data show it: inconclusive = inhibition above about 80% without an active follow-up result; inactive = below that; test concentration not stated here.

The experiment is described as follows: M. tuberculosis H37Rv growth inhibitors, H37Rv strain (AID 1626).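 Also: bacteria incubated seven days before Alamar blue readout; 0% = bacteria only wells and 100% = bacteria with antibiotic wells.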 The note with it: active compounds read high, concentration not given here.
Broadly, the inhibition is the change of the read-out against control, counted positive when it falls. As to `CCNC(=O)CC1S/C(=N/N=C(\C)c2ccccc2)NC1=O` (stereo not given), the inhibition was 2.78%.

For `O=C(CNC(=O)c1cccs1)c1ccc(F)cc1`, the inhibition is 4.53%. For the compound `CCN(CC)S(=O)(=O)c1ccc(C(=O)OCC(=O)Nc2sc3c(c2C#N)CCCCC3)cc1`, the inhibition is 6.83%.

As to `COc1ccc(-c2cc(-c3ccccc3)[n+](C)c(-c3ccccc3)c2)cc1`, the inhibition was 2.49%. The result for `COc1ccc(-c2ccc(OC)cc2)cc1` reads -6.18%; that for `CCC(=O)Nc1cccc(C(=O)c2ccccc2)c1`, 25.8%. Turning to `CC(=O)Nc1cccc(C(=O)/C=C/c2ccc(F)cc2)c1`, the inhibition was 16.5%.

Consider `CC(=O)Nc1cccc(C(=O)/C=C/c2ccc[nH]2)c1`, for which the inhibition is -13.8%. The result for `CC(=O)Nc1cccc(C(=O)/C=C/c2ccc(/C=C/C(=O)c3cccc(NC(C)=O)c3)cc2)c1` reads 2.15%; that for `CC(=O)Nc1cccc(C(=O)/C=C/c2ccc(N(C)C)cc2)c1`, 8.2%. As for `CCC(=O)Nc1cccc(C(=O)/C=C/c2cccs2)c1`, the inhibition was 31.2%. The result for `CC(C)CN1C(=O)C(NC(=O)C2CC2)(C(F)(F)F)C2=C1CC(C)(C)CC2=O` (stereo not given) reads -4.55%. The result for `COc1ccc(-n2c(SCC(=O)N/N=C/c3ccccc3OCC(=O)O)nc3ccccc3c2=O)cc1` reads -3.87%; that for `COc1ccc(-c2cc(C(=O)OCC(=O)N(C)C)c3ccccc3n2)cc1`, -8.2%. The result for `N#CCCN/N=C(\Cc1nc2ccccc2[nH]1)c1ccccc1` reads -0.45%. Regarding `COc1cc(C(C)=O)ccc1COc1ccc(C(=O)OCC(=O)NC2CCS(=O)(=O)C2)cc1OC` (stereo not given), the inhibition was 1.52%.

Turning to `O=C(O)CCn1cc(/C=C\C(=O)c2ccc(Cl)cc2)c(-c2cccc(Br)c2)n1`, the inhibition was -1.2%.

For the compound `CCN(CC)CCCNc1cc(C)nc2cc(-c3cccs3)nn12`, the inhibition was -2.4%.

For the compound `CC(Oc1ccc(Cl)cc1Cl)c1nc(-c2ccc(NC(=O)c3ccccn3)cc2)no1` (stereo not given), the inhibition was -3.67%.

With `CC(Oc1ccc(Cl)cc1Cl)c1nc(-c2ccc(NC(=O)c3cccnc3)cc2)no1` (stereo not given), the inhibition is 76.2%. For the compound `CCCOc1ccc(-c2nc(OC)c3ccccc3n2)cc1`, the inhibition was 77%. Next, `Nc1ccc(/C=C/C(=O)c2ccco2)cc1`: 78.3%. `O=C(/C=C/c1ccc(Br)cc1)c1ccc(NC(=O)c2ccco2)cc1`: the inhibition is 10.8%. The result for `S=c1[nH]c2ccccc2[nH]1` reads -2.67%; that for `S=c1[nH]c2cc3ccccc3cc2[nH]1`, 73.9% and 72.9%. Regarding `O=C(Cc1ccc(S(=O)(=O)N2CCCC2)s1)Nc1nc2c(s1)CCCC2`, the inhibition was 1.89%. Next, `Cc1ccccc1COc1ccc(/C=C(\C#N)C(N)=O)cc1`: 6.69%; `CCOc1ccc(OCCN(C)Cc2ccccc2)cc1`: 4.01%. Next, `COc1cc(-c2nc3ccc4ccccc4c3c3c2CCC3)ccc1O`: 20.8%. As for `Cc1cc(-c2cccc([N+](=O)[O-])c2)nc2ccc3ccccc3c12`, the inhibition is -9.17%. The result for `COc1cc(-c2nc3ccc4ccccc4c3c3c2CCC3)cc(OC)c1OC` reads -4.59%; that for `Oc1ccc(-c2nc3ccc4ccccc4c3c3c2CCC3)cc1O`, 1.26%.

As to `Cc1ccc(/C=C/C(=O)NCc2ccncc2)cc1`, the inhibition was 7.66%. The result for `Cn1c(N)c(C(=O)COC(=O)C2CCCC2)c(=O)n(C)c1=O` reads -2.87%; that for `Cc1ccc(S(=O)(=O)N(C)C)cc1NC(=S)NNC(=O)C(N)=O`, 1.54%; that for `CCCCCCC(=O)N(O)C1CC(=O)N(c2ccc(Cl)cc2)C1=O` (stereo not given), 7.87%. The result for `CCOCCOC(=O)c1cccc(NC(=O)OCC)c1` reads -3.13%; that for `C=CCn1c(O)c(N=NC(=O)CNC(=O)/C=C/c2ccco2)c2ccccc21`, -15.1%; that for `OCc1nc2ccccc2n1/N=C/c1cccs1`, 1.55%.

Turning to `Cc1nc2ccccc2n1/N=C/c1cccnc1`, the inhibition was -6.36%. Turning to `Cc1cc2ncn(/N=C/c3cc(Br)ccc3O)c2cc1C`, the inhibition was -5.04%.

Regarding `Cc1cc2ncn(/N=C/c3cccnc3)c2cc1C`, the inhibition is 7.38%. `Cc1ccc(/C=N/n2c(C)nc3ccccc3c2=O)s1`: the inhibition was -1.18%. For the compound `O=[N+]([O-])c1ccc(O)c(/C=N/n2c(CO)nc3ccccc32)c1`, the inhibition is -3.46%. The result for `OCCN(CCO)CC(O)COc1ccc(C23CC4CC(CC(C4)C2)C3)cc1` (stereo not given) reads 24.6%; that for `CCC1CCCCN1CCCNC(=O)Cn1nc(-c2ccc(C)cc2)ccc1=O` (stereo not given), -8.72%; that for `O=C(CSc1nnc(-c2ccco2)n1Cc1ccco1)Nc1ccccc1`, -2.58%. As to `Cc1cccc(NP(=O)(Oc2ccccc2F)Oc2ccccc2F)c1C`, the inhibition was 1.18%.

Consider `O=C(NCc1ccccc1)c1ccccc1-c1nc2ccccc2[nH]1`, for which the inhibition was 4.78%. Take `CCOC(=O)Cc1c(C)nc2c(-c3ccc(Cl)cc3)c(C)[nH]n2c1=O`: the inhibition is 78.8%.

`Cc1ccc(-c2csc(NC(=O)CSc3nc(C)cc(=O)[nH]3)n2)cc1`: the inhibition is 1.91%. Next, `Clc1ccc(-c2cc(-c3nnc4n3CCCCC4)c3ccccc3n2)cc1`: 71.9%; `OC(c1cc(C(F)(F)F)nc2c(Cl)cc(Cl)cc12)C1CCCCN1` (stereo not given): 49.4%; `CCN(CC)S(=O)(=O)c1ccc(N2CCCC2)c(NC(=O)CC(C)(C)C)c1`: -7.98%. Next, `O=C(Nc1cc(Sc2ccccn2)cc([N+](=O)[O-])c1)c1ccc(Cl)cc1`: 7.55%; `COC(=O)c1cc(OC)c(OC)cc1NC(=S)Nc1cc(Cl)ccc1OC`: -12%; `Nc1ccc(Nc2nc(-c3cc4ccccc4oc3=O)cs2)cc1`: -8.26%. With `O=C(Nc1nc(-c2cc3ccccc3oc2=O)cs1)c1ccco1`, the inhibition is -2.76%. Consider `CC1=C(C(=O)Nc2ccccc2)C2(CCCCC2)C(C#N)=C(S)N1`, for which the inhibition is -2.79%. In the case of `Cc1ccc(S(=O)(=O)N(C)C)cc1NC(=O)COC(=O)CCC(=O)c1cccs1`, the inhibition was 0.54%. On to `COc1ccc2c(c1)c(C(=O)CN1CCN(C(=O)c3ccco3)CC1)c(C)n2C`, for which the inhibition was 3.66%.

Take `Cc1ccc(NCC(=O)c2ccc([N+](=O)[O-])cc2)cc1`: the inhibition is 6.43%. Turning to `COc1ccc(C(CC(=O)c2ccc(C)cc2)Nc2ccc([N+](=O)[O-])cc2)cc1` (stereo not given), the inhibition is 13.5%. For `CC1(C)CC(=O)c2sc(N3CCCCC3)nc2C1`, the inhibition was 1.75%. In the case of `Fc1ccc(-c2nnn3c2nc(NCc2ccccc2)c2ccccc23)cc1`, the inhibition is -3.18%. Regarding `COc1ccc(COC(=O)Nc2cc3c(C(F)(F)F)nn(C)c3s2)cc1`, the inhibition was 0.73%. The result for `Cn1nc(C(F)(F)F)c2cc(NC(=O)OCc3ccc(F)cc3)sc21` reads -0.24%; that for `COc1ccc(CNC(=O)COC(=O)/C=C/c2ccc(Cl)cc2)cc1`, 2.04%; that for `COc1ccc(-c2nc(N)n(C(=O)c3ccccc3)n2)cc1`, 6.59%. Next, `O=C(NC1CCCCCC1)c1ccc(=O)n(Cc2ccccc2)n1`: -0.36%; `CC(C)COC(=O)c1ccccc1C(=O)OCC(C)C`: -10%. Turning to `COC(=O)c1ccc2c(c1O)C(=O)c1ccccc1C2=O`, the inhibition was 1.91%. `CCOC(=O)c1c(C)oc2c1c(CN1CCN(CCO)CC1)c(O)c1ccccc12`: the inhibition was 3.65%.

For `O=C(CN1CC=C(c2ccccc2)CC1)NC(=O)NCc1ccco1`, the inhibition is -3.79%. Turning to `Cc1ccc(OCC(O)CN2CCN(CC(O)COc3ccc(C)cc3)CC2)cc1` (stereo not given), the inhibition was 2.23%. Regarding `COc1ccc(-c2cc3ccccc3n2CC(O)CN2CCN(CCO)CC2)cc1` (stereo not given), the inhibition was 4.8%. As for `CCOc1ccc(CN2CCN(C(=O)c3ccccc3)CC2)cc1`, the inhibition is 0.42%. The result for `OC(CN1CCN(c2ccccc2)CC1)Cn1c2ccccc2c2ccccc21` (stereo not given) reads 11.9%; that for `O=C(c1ccco1)N1CCN(CC(O)Cn2c3ccccc3c3ccccc32)CC1` (stereo not given), 1.44%; that for `COc1ccc(-c2cc3ccccc3n2CC(O)CN2CCCCC2)cc1` (stereo not given), 3%. For the compound `Cc1ccc(OCC(O)Cn2c3ccccc3c3ccccc32)cc1` (stereo not given), the inhibition was 72.7%. As to `OC(COc1ccccc1)Cn1c2ccccc2c2ccccc21` (stereo not given), the inhibition was 41.6%.

For `O=C(N/N=C/c1c(Cl)cccc1Cl)c1ccccc1F`, the inhibition was 65.5%. Turning to `O=C(CNc1ccccc1)NN=C1CCCC1`, the inhibition is -7.1%. Take `COc1cccc(CNC(=O)CCC2CCCN(C(=O)c3cscn3)C2)c1` (stereo not given): the inhibition was -1.29%.

Regarding `CCOC(=O)N1CCN(C(=O)Nc2ccc(NC(=O)N3CCN(C(=O)OCC)CC3)cc2)CC1`, the inhibition was -0.49%. Next, `COc1ccccc1/C=C/C(=O)N1CCOCC1`: -12.7%; `O=C(NCCCN1CCOCC1)/C(=C/c1ccc(F)cc1)NC(=O)c1ccccc1`: -5.09%; `CC1(C)NC(=O)N(CC(=O)Nc2cc(S(=O)(=O)N3CCOCC3)ccc2N2CCOCC2)C1=O`: 0.65%. As for `C=CCNC(=O)NC(=O)COC(=O)[C@H](C)NS(=O)(=O)c1c(C)c(C)cc(C)c1C`, the inhibition is 0.16%.

For `COC(=O)c1ccc(Cn2cnc3c(cnn3-c3ccc(C)c(C)c3)c2=O)o1`, the inhibition is -9.12%. The result for `COc1ccc2c(c1)CCCN2C(N)=O` reads -8.08%; that for `C=CCn1c(SCC(=O)c2ccc(O)c(O)c2)nnc1-c1ccccc1OC`, -2%.

Take `C=CCn1c(SCc2csc(-c3ccc(Cl)cc3)n2)nnc1-c1ccccc1OC`: the inhibition is 7.93%.

For `COc1cc(NS(=O)(=O)c2ccc(NC(=O)NC3CCCCC3)cc2)nc(OC)n1`, the inhibition was -5.16%.
